Test results published in PubChem BioAssay (EPA / NIEHS).
Inconclusive results are not listed. The source made the active and inactive calls. The calls were made as follows, unless noted: active = hit-call score of the fitted dose curve at least 0.9, where 1 is the maximum; inconclusive = response in the unintended direction; inactive = score below 0.9.

Key:
[1] = molecular target: Glucocorticoid receptor (Homo sapiens) (UniProt P04150); test: NVS_NR_hGR: NovaScreen (NVS) Nuclear Receptor Binding Assay for human Glucocorticoid Receptor (GR) (AID 2283363);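 also: activity is loss of specific radioligand binding signal relative to DMSO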
Glucocorticoid receptor (Homo sapiens), sequence (P04150 whole entry, looked up): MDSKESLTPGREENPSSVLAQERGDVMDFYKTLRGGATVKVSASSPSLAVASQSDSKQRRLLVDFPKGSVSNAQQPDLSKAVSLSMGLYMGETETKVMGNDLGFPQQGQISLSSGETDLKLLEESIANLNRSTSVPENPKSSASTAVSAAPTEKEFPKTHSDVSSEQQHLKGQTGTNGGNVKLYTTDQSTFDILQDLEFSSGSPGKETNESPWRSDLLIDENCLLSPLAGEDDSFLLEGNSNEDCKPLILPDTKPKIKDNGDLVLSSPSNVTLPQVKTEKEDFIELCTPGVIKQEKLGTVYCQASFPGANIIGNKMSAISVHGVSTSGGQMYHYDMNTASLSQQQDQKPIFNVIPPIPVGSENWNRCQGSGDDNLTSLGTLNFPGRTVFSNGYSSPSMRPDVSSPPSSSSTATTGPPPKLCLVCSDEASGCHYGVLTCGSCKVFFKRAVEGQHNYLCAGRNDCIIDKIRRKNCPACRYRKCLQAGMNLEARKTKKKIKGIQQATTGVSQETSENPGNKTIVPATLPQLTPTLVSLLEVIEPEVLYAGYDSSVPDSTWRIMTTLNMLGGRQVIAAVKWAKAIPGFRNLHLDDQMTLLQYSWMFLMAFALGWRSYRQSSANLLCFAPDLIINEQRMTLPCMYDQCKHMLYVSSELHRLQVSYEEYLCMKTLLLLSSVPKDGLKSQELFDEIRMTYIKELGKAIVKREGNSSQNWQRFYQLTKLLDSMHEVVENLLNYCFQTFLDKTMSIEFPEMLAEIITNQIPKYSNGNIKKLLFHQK
Procedure, shortened: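 Cell-free radioligand binding with extracted receptor protein, read by filter-based scintillation counting 16 hours after dosing. Loss of specific signal versus DMSO baseline was scored. Primary screen ran in duplicate at 25 uM; actives were followed up in concentration series.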

[2] = molecular target: Nuclear receptor subfamily 1 group I member 2 (Homo sapiens) (UniProt O75469); test: NVS_NR_hPXR: NovaScreen (NVS) Nuclear Receptor Binding Assay for human Pregnane X Receptor (PXR) (AID 2283365);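 also: a drop in FRET signal versus DMSO baseline means the compound binds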
Procedure, shortened: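 Read-out: TR-FRET, human PXR, 2 h post-dosing, cell-free. Loss of signal vs DMSO taken as binding activity; 25 uM primary, concentration series secondary.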

[3] = molecular target: rat Androgen Receptor (AR), Ar (gene 24208) (UniProt P15207); test: NVS_NR_rAR: NovaScreen (NVS) Nuclear Receptor Binding Assay for rat Androgen Receptor (AR) (AID 2283366)
Procedure, shortened: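 Cell-free radioligand binding on extracts of prostate from testosterone-pretreated rats, read by filter-based scintillation counting 18 h after dosing. Loss of bound signal fitted positively versus DMSO; primary screen in duplicate at 25 uM, actives followed up in concentration series.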

[4] = molecular target: Peroxisome proliferator-activated receptor gamma (Homo sapiens) (UniProt P37231); test: NVS_NR_hPPARg: NovaScreen (NVS) Nuclear Receptor Binding Assay for human Peroxisome Proliferator-activated Receptor gamma (PPARg) (AID 2283370)
Peroxisome proliferator-activated receptor gamma (Homo sapiens), sequence (P37231 whole entry, looked up, the tested form may be a part): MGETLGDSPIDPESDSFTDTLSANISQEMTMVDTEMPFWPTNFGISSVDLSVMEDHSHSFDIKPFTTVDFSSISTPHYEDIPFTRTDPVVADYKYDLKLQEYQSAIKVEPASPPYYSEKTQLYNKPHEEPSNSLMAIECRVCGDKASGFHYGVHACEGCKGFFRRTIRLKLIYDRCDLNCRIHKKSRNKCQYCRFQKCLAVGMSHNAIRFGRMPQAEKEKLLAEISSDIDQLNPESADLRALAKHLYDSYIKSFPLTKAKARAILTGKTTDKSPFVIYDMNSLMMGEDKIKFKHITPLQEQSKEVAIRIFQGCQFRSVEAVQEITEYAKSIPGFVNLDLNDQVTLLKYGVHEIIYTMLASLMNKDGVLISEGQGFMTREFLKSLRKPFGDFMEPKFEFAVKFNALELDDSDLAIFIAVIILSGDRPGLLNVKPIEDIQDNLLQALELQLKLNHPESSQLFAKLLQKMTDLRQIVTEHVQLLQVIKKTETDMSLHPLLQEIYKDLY
Procedure, shortened: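 Extracted receptor protein, cell-free; compound incubated 2 h then fluorescence polarization read. Baseline: DMSO. Actives from 25 uM duplicate screen re-run across concentrations.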

[5] = molecular target: Agonist Androgen Response Element (ARE), AR (gene 367) (UniProt P10275); test: OT_AR_ARELUC_AG_1440: Odyssey Thera (OT) 24-hour CHO-K1 Luciferase Assay for Agonist Androgen Response Element (ARE) (AID 2283379)
Agonist Androgen Response Element (ARE), AR (gene 367), sequence (P10275 whole entry, looked up): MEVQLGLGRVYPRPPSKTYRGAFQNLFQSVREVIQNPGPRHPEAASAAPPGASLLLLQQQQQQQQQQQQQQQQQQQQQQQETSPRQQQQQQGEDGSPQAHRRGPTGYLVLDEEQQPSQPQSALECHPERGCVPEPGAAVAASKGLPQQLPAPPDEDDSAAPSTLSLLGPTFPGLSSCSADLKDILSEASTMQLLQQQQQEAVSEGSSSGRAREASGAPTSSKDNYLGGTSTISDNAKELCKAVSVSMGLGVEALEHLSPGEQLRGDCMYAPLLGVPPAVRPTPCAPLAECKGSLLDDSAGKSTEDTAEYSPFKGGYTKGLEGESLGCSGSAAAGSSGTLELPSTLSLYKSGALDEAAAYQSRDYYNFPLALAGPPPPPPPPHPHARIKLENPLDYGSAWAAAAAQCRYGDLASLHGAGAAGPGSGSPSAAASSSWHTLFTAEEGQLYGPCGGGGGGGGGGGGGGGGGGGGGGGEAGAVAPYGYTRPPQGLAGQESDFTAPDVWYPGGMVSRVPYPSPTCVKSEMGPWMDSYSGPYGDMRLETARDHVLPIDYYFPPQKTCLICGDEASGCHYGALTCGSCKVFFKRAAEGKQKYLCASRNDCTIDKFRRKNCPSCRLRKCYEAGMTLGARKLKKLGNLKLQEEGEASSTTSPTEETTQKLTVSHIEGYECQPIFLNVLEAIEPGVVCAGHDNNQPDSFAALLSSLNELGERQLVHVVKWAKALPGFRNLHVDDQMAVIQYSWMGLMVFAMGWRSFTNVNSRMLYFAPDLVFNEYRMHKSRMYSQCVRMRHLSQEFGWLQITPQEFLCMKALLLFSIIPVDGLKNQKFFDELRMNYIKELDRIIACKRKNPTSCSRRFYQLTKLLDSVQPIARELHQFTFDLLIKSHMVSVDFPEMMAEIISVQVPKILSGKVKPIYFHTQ
Procedure, shortened: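 Seed CHO-K1 cells; dose compounds for 24 h; add D-luciferin plus ATP in PBS; read luminescence. Signal increase relative to vehicle defines agonist activity, with at least 3 replicate wells per sample.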

[6] = molecular target: Estrogen receptor beta (Homo sapiens) (UniProt Q92731); test: OT_ER_ERbERb_1440: Odyssey Thera (OT) 24-hour HEK293T Protein-Complementation Assay for Estrogen Receptor-beta/-beta Homodimer (AID 2283380);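 also: fluorescence gain from ER beta LBD homodimer complementation read by laser scanning cytometry; scored as signal increase over DMSO baseline for both agonists and antagonists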
Estrogen receptor beta (Homo sapiens), sequence (Q92731 whole entry, looked up, the tested form may be a part): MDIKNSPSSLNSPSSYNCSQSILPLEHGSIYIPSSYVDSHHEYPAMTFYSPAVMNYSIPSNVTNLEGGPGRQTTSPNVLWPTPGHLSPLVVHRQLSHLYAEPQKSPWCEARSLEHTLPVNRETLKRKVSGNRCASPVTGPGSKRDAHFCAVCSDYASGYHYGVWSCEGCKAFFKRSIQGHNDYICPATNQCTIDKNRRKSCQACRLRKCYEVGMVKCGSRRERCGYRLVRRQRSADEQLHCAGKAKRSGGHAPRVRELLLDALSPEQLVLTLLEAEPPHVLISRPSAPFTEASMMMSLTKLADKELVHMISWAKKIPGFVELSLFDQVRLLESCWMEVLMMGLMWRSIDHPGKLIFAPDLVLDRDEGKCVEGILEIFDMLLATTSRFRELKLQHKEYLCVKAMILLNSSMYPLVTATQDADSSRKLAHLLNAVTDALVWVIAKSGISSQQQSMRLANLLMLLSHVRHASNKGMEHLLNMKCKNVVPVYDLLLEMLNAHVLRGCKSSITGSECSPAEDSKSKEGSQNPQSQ
Procedure, shortened: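 HEK293T cells stably expressing human ER-beta LBD (aa 310-547) PCA homodimer pair, dosed 24 h; formaldehyde-fixed, Draq5-stained. Readout: increase in nuclear (agonist) or nuclear plus cytoplasmic (antagonist) fluorescence intensity versus DMSO, gain-of-signal fitting.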

[7] = molecular target: Retinoic acid receptor RXR-alpha (Homo sapiens) (UniProt P19793); test: OT_NURR1_NURR1RXRa_0480: Odyssey Thera (OT) 8-hour HEK293T Protein Complementation Assay for Nurr1/retinoid X receptor (RXR) (AID 2283385)
Retinoic acid receptor RXR-alpha (Homo sapiens), sequence (P19793 whole entry, looked up, the tested form may be a part): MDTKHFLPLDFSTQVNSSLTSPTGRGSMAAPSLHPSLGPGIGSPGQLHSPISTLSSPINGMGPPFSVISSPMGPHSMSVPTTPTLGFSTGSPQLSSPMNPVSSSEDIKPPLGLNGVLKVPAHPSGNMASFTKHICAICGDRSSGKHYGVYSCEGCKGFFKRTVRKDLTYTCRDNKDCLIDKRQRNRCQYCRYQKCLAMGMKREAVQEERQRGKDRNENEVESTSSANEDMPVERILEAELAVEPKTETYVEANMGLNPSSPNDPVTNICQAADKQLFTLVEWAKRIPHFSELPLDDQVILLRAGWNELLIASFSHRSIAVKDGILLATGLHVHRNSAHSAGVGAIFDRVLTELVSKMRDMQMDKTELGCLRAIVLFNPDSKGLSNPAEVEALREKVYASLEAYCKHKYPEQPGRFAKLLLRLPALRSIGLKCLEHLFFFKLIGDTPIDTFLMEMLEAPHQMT
Procedure, shortened: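 HEK293T cells expressing Nurr1 and RXRα fused to reporter fragments were dosed with compound for 8 hours. Complex formation was read as fluorescence intensity and analysed as gain of signal against DMSO as baseline.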

[8] = molecular target: Peroxisome proliferator-activated receptor gamma (Homo sapiens) (UniProt P37231); test: OT_PPARg_PPARgSRC1_0480: Odyssey Thera (OT) 8-hour Protein-Complementation Assay for Peroxisome Proliferator-activated Receptor Gamma / SRC-1 Co-activator (AID 2283387);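 also: nuclear to cytoplasmic split Venus YFP fluorescence ratio reporting PPARg SRC-1 interaction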
Procedure, shortened: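 Split-YFP (IFP1/IFP2) PPARg/SRC-1 reporter, HEK293T, 37 °C, 5% CO2; 8 h compound; formaldehyde fix + Draq5; high-content imaging, N/C ratio, ≥350 cells/image, positive direction vs DMSO.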

[9] = molecular target: Peroxisome proliferator-activated receptor gamma (Homo sapiens) (UniProt P37231); test: OT_PPARg_PPARgSRC1_1440: Odyssey Thera (OT) 24-hour Protein-Complementation Assay for Peroxisome Proliferator-activated Receptor Gamma/ SRC-1 Co-activator (AID 2283388);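 also: nuclear to cytoplasmic ratio of reconstituted Venus YFP fluorescence in fixed imaged cells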
Procedure, shortened: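 Cells carrying the PPARg/SRC-1 fragment-complementation reporter receive compound for 24 hours, are fixed and counterstained with Draq5, then imaged. Increased nuclear relative to cytoplasmic YFP fluorescence above DMSO baseline indicates binding activity.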

[10] = molecular target: guinea pig Sigma Receptor, Non-selective Binding, SIGMAR1 (gene 100135589) (UniProt Q60492); test: NVS_OR_gSIGMA_NonSelective: NovaScreen (NVS) Nuclear Receptor Binding Assay for guinea pig Sigma Receptor, Non-selective Binding (AID 2283367)
guinea pig Sigma Receptor, Non-selective Binding, SIGMAR1 (gene 100135589), sequence (Q60492 whole entry, looked up): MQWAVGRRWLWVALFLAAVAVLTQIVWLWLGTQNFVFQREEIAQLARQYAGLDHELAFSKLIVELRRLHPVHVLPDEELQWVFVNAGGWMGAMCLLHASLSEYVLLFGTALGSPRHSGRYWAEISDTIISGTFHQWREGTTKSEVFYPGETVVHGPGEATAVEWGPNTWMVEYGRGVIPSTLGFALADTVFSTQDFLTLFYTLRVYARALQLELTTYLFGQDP
Procedure, shortened: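 Guinea pig brain membranes, cell-free radioligand binding; read 1 h after dosing by filter-based scintillation counting. Loss of signal vs DMSO baseline taken as displacement. Primary screen single concentration 25 uM in duplicate; actives retested in concentration series.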

[11] = molecular target: Retinoic acid receptor RXR-alpha (Homo sapiens) (UniProt P19793); test: OT_NURR1_NURR1RXRa_1440: Odyssey Thera (OT) 24-hour HEK293T Protein Complementation Assay for Nurr1/retinoid X receptor (RXR) (AID 2283386)
Procedure, shortened: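 HEK293T cells were dosed with compound and read 24 h later by fluorescence intensity in a protein-fragment complementation format, where Nurr1–RXRα interaction reconstitutes a split reporter. Activity was fitted as gain of signal relative to DMSO baseline.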

[12] = molecular target: human Thyroid Receptor Alpha (TRa), THRA (gene 7067) (UniProt P10827); test: NVS_NR_hTRa_Antagonist: NovaScreen (NVS) Nuclear Receptor Binding Assay for human Thyroid Receptor Alpha Antagonism (TRa) (AID 2283362);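 also: activity is loss of signal relative to DMSO baseline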
Procedure, shortened: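 In this biochemical format, receptor protein is dosed with chemical and read after 1 hour via AlphaLISA. Decreases from the DMSO baseline indicate antagonist activity; screening used 25 uM in duplicate before concentration-response confirmation.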

[13] = molecular target: mouse Estrogen Receptor alpha (Era), Esr1 (gene 13982) (UniProt P19785); test: NVS_NR_mERa: NovaScreen (NVS) Nuclear Receptor Binding Assay for mouse Estrogen Receptor alpha (Era) (AID 2283378);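 also: hit means loss of bound radioligand signal relative to DMSO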
mouse Estrogen Receptor alpha (Era), Esr1 (gene 13982), sequence (P19785 whole entry, looked up): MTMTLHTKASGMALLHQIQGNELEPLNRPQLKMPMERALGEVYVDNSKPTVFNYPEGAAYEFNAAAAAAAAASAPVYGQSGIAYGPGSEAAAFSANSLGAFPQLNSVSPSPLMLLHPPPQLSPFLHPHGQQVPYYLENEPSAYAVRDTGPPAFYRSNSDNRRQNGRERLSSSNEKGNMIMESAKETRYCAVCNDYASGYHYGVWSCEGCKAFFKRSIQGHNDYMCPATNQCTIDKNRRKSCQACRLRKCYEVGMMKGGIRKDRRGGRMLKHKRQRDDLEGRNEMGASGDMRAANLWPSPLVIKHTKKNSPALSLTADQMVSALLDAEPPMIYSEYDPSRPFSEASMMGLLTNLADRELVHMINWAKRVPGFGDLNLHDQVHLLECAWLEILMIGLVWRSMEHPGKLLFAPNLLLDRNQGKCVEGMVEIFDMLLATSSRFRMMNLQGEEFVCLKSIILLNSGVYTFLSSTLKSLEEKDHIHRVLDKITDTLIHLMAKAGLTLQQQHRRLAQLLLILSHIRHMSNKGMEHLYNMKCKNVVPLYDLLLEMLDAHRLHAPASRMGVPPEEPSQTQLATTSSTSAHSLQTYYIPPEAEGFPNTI
Procedure, shortened: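 Measurements come from scintillation counting after filtration, taken 18 hours after chemicals were added to a cell-free mouse Era preparation with radioligand. Screening was duplicate at 25 uM, with concurrent positive and negative controls and confirmatory concentration series for actives.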

[14] = molecular target: Estrogen receptor (Homo sapiens) (UniProt P03372); test: OT_ERa_GFPERaERE_0480: Odyssey Thera (OT) 8-hour HeLa Transcription Induction Assay for Estrogen Receptor (AID 2283381; active = hit-call score of the fitted dose curve at least 0.9, where 1 is the maximum; inactive = score below 0.9)
Estrogen receptor (Homo sapiens), sequence (P03372 whole entry, looked up): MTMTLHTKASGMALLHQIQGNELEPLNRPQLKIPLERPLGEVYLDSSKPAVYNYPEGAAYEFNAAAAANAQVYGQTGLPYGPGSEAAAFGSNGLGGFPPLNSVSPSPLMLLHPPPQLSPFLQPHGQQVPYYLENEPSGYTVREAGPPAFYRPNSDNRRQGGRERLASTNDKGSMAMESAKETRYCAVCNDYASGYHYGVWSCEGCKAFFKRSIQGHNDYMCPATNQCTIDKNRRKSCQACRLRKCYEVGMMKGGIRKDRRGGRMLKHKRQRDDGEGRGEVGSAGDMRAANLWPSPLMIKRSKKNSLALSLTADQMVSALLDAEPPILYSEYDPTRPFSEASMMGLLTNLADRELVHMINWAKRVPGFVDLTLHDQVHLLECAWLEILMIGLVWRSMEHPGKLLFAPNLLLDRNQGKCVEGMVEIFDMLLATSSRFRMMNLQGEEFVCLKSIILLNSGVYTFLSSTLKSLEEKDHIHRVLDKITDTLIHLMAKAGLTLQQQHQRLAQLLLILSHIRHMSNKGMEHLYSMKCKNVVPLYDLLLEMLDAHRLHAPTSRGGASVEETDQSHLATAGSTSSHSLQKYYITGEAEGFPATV
Procedure, shortened: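 HeLa cells dosed with compound and imaged by fluorescence microscopy at 8 h; GFP induction from an ERE reporter quantified by high-content image analysis and fitted as gain of signal against DMSO baseline.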

[15] = molecular target: Bile acid receptor (Homo sapiens) (UniProt Q96RI1); test: OT_FXR_FXRSRC1_0480: Odyssey Thera (OT) 8-hour HEK293T Protein-Complementation Assay for Farnesoid X receptor/SRC-1 Co-activator (AID 2283383)
Procedure, shortened: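 HEK293T cells expressing FXR and SRC-1 fused to reporter fragments were dosed with compound for 8 h; fluorescence from the reconstituted reporter marked co-activator recruitment. Gain of signal was fitted against the DMSO baseline.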

[16] = CEETOX_H295R_11DCORT: CeeTox H295R High-throughput Steroidogenesis Assay for 11-Deoxycortisol (11DCORT) (AID 2283432; active = hit-call score of the fitted dose curve at least 0.9, where 1 is the maximum; inactive = score below 0.9); details: actives raise or lower the signal
Procedure, shortened: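 Steroidogenesis in human H295R cells: 48 h chemical exposure after forskolin priming, 11-deoxycortisol measured by LC-MS/MS.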

[17] = CEETOX_H295R_OHPREG: CeeTox H295R High-throughput Steroidogenesis Assay for OH-Pregnenolone (OHPREG) (AID 2283434; active = hit-call score of the fitted dose curve at least 0.9, where 1 is the maximum; inactive = score below 0.9); details: actives raise or lower the signal
Procedure, shortened: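 Human adrenal H295R cells were prestimulated 48 h with 10 uM forskolin, then exposed 48 h to chemical in 0.1% DMSO. Medium 17alpha-hydroxypregnenolone was quantified by HPLC-MS/MS after MTBE extraction; bidirectional fitting versus DMSO baseline.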

Measured: AC50

CCCCCCCCCCCCCOS(=O)(=O)O
active: [1] 2.94 µM | [3] 1.7 µM | [4] 0.832 µM | [7] 78.4 µM
inactive: [2] | [5] | [6] | [8] | [9]

c1ccc2sc(SN(C3CCCCC3)C3CCCCC3)nc2c1
active: [10] 5.3 µM

CCCCCCCCCCCCCCCC(=O)O
inactive: [4] | [6] | [7] | [11] | [8] | [9]

CC(=O)O[C@]1(C(C)=O)CC[C@H]2[C@@H]3C[C@H](C)C4=CC(=O)CC[C@]4(C)[C@H]3CC[C@@]21C
active: [1] 0.00114 µM

O=Nc1ccc(Nc2ccccc2)cc1
active: [12] 17.6 µM | [13] 46.4 µM | [14] 72.3 µM | [7] 0.707 µM
inactive: [4] | [5] | [6] | [15] | [8] | [9]

CC(C)=CCO
inactive: [10]

CC(C)c1cccc(O)c1
inactive: [2] | [14] | [7] | [11] | [8] | [9] | [16] | [17]
active: [6] 33.5 µM

CC(=O)OCCOC(C)=O
inactive: [6] | [14] | [11] | [8] | [9]

O=C1C(c2[nH]c3ccc(S(=O)(=O)O)cc3c2O)=Nc2ccc(S(=O)(=O)O)cc21
inactive: [4] | [6] | [7] | [11] | [8] | [9]

COC(=O)C1=C(C)NC(C)=C(C(=O)OCCN(C)Cc2ccccc2)C1c1cccc([N+](=O)[O-])c1 (centres undefined)
inactive: [13]

C=C(C)C(=O)O
inactive: [6] | [14] | [7] | [8] | [9]

CCCCCCCCC
inactive: [6] | [14] | [11] | [8] | [9]

CC(C)CCCCCCCOC(=O)c1ccc(C(=O)OCCCCCCCC(C)C)c(C(=O)OCCCCCCCC(C)C)c1
inactive: [4] | [6] | [7] | [11] | [8] | [9]

O=C(O)CCSCCC(=O)O
inactive: [13]

CCCCOCCOCCOCCOCCO
inactive: [6] | [14] | [7] | [11] | [8] | [9]

Cc1ccc(S)cc1
inactive: [6] | [14] | [8] | [9]
active: [7] 79.4 µM | [11] 79.8 µM

CCCCCCCCCC=O
inactive: [13] | [6] | [14] | [7] | [11] | [8] | [9]

Clc1ccc2c(c1)C(N1CCNCC1)=Nc1ccccc1O2
inactive: [13]

NC(=O)Nc1ccc(Cl)cc1
inactive: [13] | [6] | [14] | [11] | [8] | [9] | [16] | [17]
